Several values for one entry are separate records, joined by “and”; a condition that tells them apart may be missing. Equal entries are not always repeated. Among all 260,000 compounds or so, about 1,500 (0.58%) were called active. Inconclusive results (about 5%) are left out.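 Rule for the calls: active = inhibition above a set limit at one or more doses, reproduced on every date tested; inconclusive = results disagree between test dates, or hit never tested in dose response; inactive = the rest.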 A selection follows. Measured potencies and affinities stand elsewhere.

The assay deals with Virion infectivity factor (Human immunodeficiency virus type 1 group M subtype B (isolate BH10)) + Virion infectivity factor (Human immunodeficiency virus type 1 group M subtype B (isolate BRU/LAI)) + Virion infectivity factor (Human immunodeficiency virus type 1 group M subtype B (isolate PCV12)) + Virion infectivity factor (Human immunodeficiency virus type 1 group M subtype B (isolate HXB2)) + DNA dC->dU-editing enzyme APOBEC-3G (Homo sapiens) (UniProt P69720+P69721+P69722+P69723+Q9HC16). Nature of the assay: HIV-1 Vif–A3G interaction blockers – biochemical, TR-FRET, GST-Vif 1-94, biotin-A3G peptide, dose response retest, primary screen (AID 1117319).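 Note: Vif residues 1-94 fused to GST binding biotinylated APOBEC3G peptide 110-148; 0% = full assay without inhibitor and 100% = GST in place of GST-Vif.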 Particulars: TR-FRET GST-Vif / biotin-A3G peptide binding; stronger effect = higher value. A general note: Time-resolved FRET reads energy transfer from a long-lived donor to a nearby acceptor.
Take `CCOC(=O)c1ccc(Oc2nc(N(C)C)nc(N3CCOCC3)n2)cc1`: the inhibition is -15.9% (inactive). As for `CN1CCN(c2nnc(-c3ccc(Cl)cc3)c3ccccc23)CC1`, the inhibition was 3.71% (inactive). Consider `Cc1ccc(C)c(/C=N/n2cc(-c3ccccc3)[nH]c2=S)c1`, for which the inhibition is -9.36% (inactive).

As for `Cc1ccc(-c2cc(-c3ccc(C)o3)nc(N)c2C#N)cc1`, the inhibition was 27.2% (inactive). In the case of `Cc1ccc(-c2cc(-c3ccc(F)cc3)c(C#N)c(N)n2)o1` it was 18.2% (inactive). `Cc1ccc(-c2cc(-c3ccc(Cl)cc3)c(C#N)c(N)n2)o1`: the inhibition was 24.5% (inactive). In the case of `Cc1cc(-c2ccc(Cl)cc2)c(C#N)c(N)n1` it was -1.08% (inactive). As to `Cc1ccc(CNC(=O)c2ccc(CN3CCOCC3)cc2)cc1`, the inhibition was 32.3% (inactive). The same measure for `Cc1[nH]c2ccccc2c1C(=O)NS(=O)(=O)Nc1ccc(Cl)cc1`: 12.1% (inactive); for `CN(C)S(=O)(=O)c1ccc(C(=O)Nc2nnc(-c3cccs3)o2)cc1`: 27.3% (inactive). In the case of `O=C(Nc1ccc(N2CCN(C(=O)c3ccc(Cl)cc3)CC2)cc1)c1ccc(Br)o1` it was 10.6% (inactive) and 6.22% (inactive). As to `CCOC(=O)c1c(NC(=O)Cc2cccs2)sc2c1CCCC2`, the inhibition is -5.96% (inactive). As to `COC(=O)c1c(NC(=O)Cc2cccs2)sc2c1CCCC2`, the inhibition was 29.5% (inactive). On to `O=c1c2cc(N3CCOCC3)ccc2[nH]c(=S)n1Cc1ccc(Cl)cc1`, for which the inhibition is -2.52% (inactive). As to `O=c1c2cc(N3CCOCC3)ccc2[nH]c(=S)n1CCN1CCCC1`, the inhibition is 12.5% (inactive). In the case of `O=c1c2cc(N3CCOCC3)ccc2[nH]c(=S)n1Cc1ccccc1Cl`, the inhibition is -15.9% (inactive).

`CCCCn1c(=S)[nH]c2ccc(N3CCOCC3)cc2c1=O`: the inhibition was -3.86% (inactive). Regarding `CN(C)C(CNS(=O)(=O)c1ccc(F)cc1)c1cccnc1` (stereo unspecified), the inhibition is -1.58% (inactive). Turning to `CN(C)S(=O)(=O)c1ccc(Cl)c(C(=O)NNC(=O)c2ccc3c(c2)OCO3)c1`, the inhibition is -8.17% (inactive). In the case of `Cc1ccsc1C(=O)NC(C)c1ccc2c(c1)OCO2` (stereo unspecified) it was 0.99% (inactive); in that of `CCSc1nnc(Nc2ccc(C)cc2)s1`, 1.17% (inactive). In the case of `CC(C)C12CN3CC(C(C)C)(CN(C1)C3c1ccc3c(c1)OCO3)C2=O` (stereo unspecified) it was 2.83% (inactive); in that of `Cc1ccc2oc(-c3ccc(NC(=O)c4ccncc4)cc3O)nc2c1`, -2% (inactive). `O=C(COC(=O)c1ccc(S(=O)(=O)C(F)F)cc1)Nc1cccnc1Cl`: the inhibition is 10.1% (inactive). In the case of `Cc1cc(C)n2nc(SCC(=O)N3CCC(C(=O)O)CC3)nc2n1` it was 0.2% (inactive); in that of `Cc1cccc(OCc2nnc(NC(=O)Cc3cccs3)s2)c1`, -15.6% (inactive). In the case of `Clc1ccccc1Oc1cnc2ccccc2n1` it was 31.7% (inactive); in that of `O=c1c(OC2OC(CO)C(O)C(O)C2O)c(-c2ccc(O)c(O)c2)oc2cc(O)cc(O)c12` (stereo unspecified), -4.71% (inactive); in that of `C[C@@H]1O[C@@H](OC[C@H]2O[C@@H](Oc3c(-c4ccc(O)c(O)c4)oc4cc(O)cc(O)c4c3=O)[C@H](O)[C@@H](O)[C@@H]2O)[C@H](O)[C@H](O)[C@H]1O`, -12% (inactive). In the case of `O=c1c(O[C@@H]2O[C@H](CO)[C@@H](O)[C@H](O)[C@H]2O)c(-c2ccc(O)c(O)c2)oc2cc(O)cc(O)c12` it was -5.92% (inactive). Turning to `COc1ccc(-c2oc3c(CC=C(C)C)c(O[C@@H]4O[C@H](CO)[C@@H](O)[C@H](O)[C@H]4O)cc(O)c3c(=O)c2O[C@@H]2O[C@@H](C)[C@H](O)[C@@H](O)[C@H]2O)cc1`, the inhibition is 0.27% (inactive). As to `CN(C)C(CNC(=O)CCc1c[nH]c2ccccc12)c1ccccc1` (stereo unspecified), the inhibition was 0.02% (inactive). The same measure for `O=C(COC(=O)C1CCN(S(=O)(=O)c2cccs2)CC1)Nc1ccccc1`: -2.54% (inactive); for `CCN(Cc1ccccc1)C(=O)Cn1c(C(C)O)nc2ccccc21` (stereo unspecified): -14.7% (inactive). With `CC(=O)OC1C(OC(C)=O)C2C(C)CC3OC(=O)C(C)C3CC2(C)C1OC(C)=O` (stereo unspecified), the inhibition is 1.67% (inactive).

Take `COc1ccc(C(OCC(O)CNCCc2ccc(S(N)(=O)=O)cc2)c2ccc(OC)cc2)cc1` (stereo unspecified): the inhibition was -0.36% (inactive). For the compound `CC(=O)c1ccc(-n2c(CCC(=O)O)ccc2-c2cccs2)cc1`, the inhibition is 7.93% (inactive). Consider `Cc1ccc(-n2c(CCC(=O)O)ccc2-c2cccs2)cc1`, for which the inhibition was 9.93% (inactive).

Regarding `Cc1c(C(=O)Nc2ccccc2-c2ccccc2)cccc1[N+](=O)[O-]`, the inhibition was 22.9% (inactive). For the compound `Cc1ccccc1CNC(=O)c1ccc(Cl)c([N+](=O)[O-])c1`, the inhibition was 3.74% (inactive).

As for `Cc1nn(C)cc1CNC(=O)c1cccc(Cl)c1`, the inhibition is 0.88% (inactive). In the case of `COCC(C)OC(=O)c1c(N)n(-c2ccc(OC)c(OC)c2)c2nc3ccccc3nc12` (stereo unspecified) it was 7.95% (inactive); in that of `COc1cc(/C=C/C(=O)OCC(=O)Nc2ccc3c(c2)OCCO3)ccc1OCC#N`, -0.31% (inactive).

With `N#CC1=C2C=Cc3ccccc3N2CCCC1=O`, the inhibition was 6.87% (inactive).

Regarding `Cc1ccc(C)c(-n2c(Cc3cc(=O)[nH]c(=O)[nH]3)nnc2SC(C)C)c1`, the inhibition was 71.3% (inactive). The same measure for `COC(=O)C(C)Sc1nnc(Cc2cc(=O)[nH]c(=O)[nH]2)n1-c1ccc(OC)cc1` (stereo unspecified): 7.85% (inactive).

As to `Cn1c(=O)c2c(nc(CN3CCN(C(=O)c4ccco4)CC3)n2Cc2cccc(Cl)c2)n(C)c1=O`, the inhibition was 7.79% (inactive). Regarding `COc1ccccc1OCC(=O)N1CCCC(Nc2cccc(F)c2)C1` (stereo unspecified), the inhibition is -1.81% (inactive).

On to `COCC(=O)n1nc(-c2ccccc2)nc1NCc1ccc(N(C)C)cc1`, for which the inhibition is -5.23% (inactive). Take `Cc1cc(C)n(CC(=O)N2CCc3ccccc32)c(=O)c1C#N`: the inhibition was -19.3% (inactive). In the case of `Cc1cc(O)ccc1C1(c2ccc(O)cc2C)OC(=O)c2ccccc21` it was -0.95% (inactive); in that of `O=C1OC2(c3ccccc31)c1ccccc1-c1ccccc12`, -7.13% (inactive); in that of `Cc1cccc(NC(=O)CN2CCN(C(=O)c3oc4c(Cl)cccc4c3C)CC2)c1C`, -10% (inactive). The same measure for `Cc1cccc(Nc2nc(N)c([N+](=O)[O-])c(N3CC(C)OC(C)C3)n2)c1` (stereo unspecified): -1.71% (inactive). In the case of `COC(Cc1nnc(SC)n1-c1ccccc1)OC` it was 6.71% (inactive); in that of `COC(Cc1n[nH]c(=S)n1-c1ccc(Cl)cc1)OC`, -7.57% (inactive).

One may read the inhibition as the change of the read-out against control, counted positive when it falls.

For the origin of these results see PubChem BioAssay AID1117319 (Southern Research Institute, 2015).
